Reference: the supplement of paper PMC3545927
The other results are listed elsewhere or left out. The hit rate among all sequences tested is not known here.

Target: furin, P09958
Assay: furin cleavage Z-score vs untreated control; higher = more cleavage, active = 3.5 or more, inactive = 1 or less, 8 variable residues between constant flanks
Summary of the method: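 Purified furin digested bead-held 8-mer peptide–cDNA fusions at 1:10 enzyme:substrate in 0.01 ml of 50 mM HEPES pH 7.5 with CaCl2 and NaCl for 7.5, 15 or 30 min. The cleavage Z-score compares sequencing counts of released DNA with furin-free reactions on a log scale, with lowess adjustment and median absolute deviation scaling.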

Chain of furin, P09958 (P09958 whole entry): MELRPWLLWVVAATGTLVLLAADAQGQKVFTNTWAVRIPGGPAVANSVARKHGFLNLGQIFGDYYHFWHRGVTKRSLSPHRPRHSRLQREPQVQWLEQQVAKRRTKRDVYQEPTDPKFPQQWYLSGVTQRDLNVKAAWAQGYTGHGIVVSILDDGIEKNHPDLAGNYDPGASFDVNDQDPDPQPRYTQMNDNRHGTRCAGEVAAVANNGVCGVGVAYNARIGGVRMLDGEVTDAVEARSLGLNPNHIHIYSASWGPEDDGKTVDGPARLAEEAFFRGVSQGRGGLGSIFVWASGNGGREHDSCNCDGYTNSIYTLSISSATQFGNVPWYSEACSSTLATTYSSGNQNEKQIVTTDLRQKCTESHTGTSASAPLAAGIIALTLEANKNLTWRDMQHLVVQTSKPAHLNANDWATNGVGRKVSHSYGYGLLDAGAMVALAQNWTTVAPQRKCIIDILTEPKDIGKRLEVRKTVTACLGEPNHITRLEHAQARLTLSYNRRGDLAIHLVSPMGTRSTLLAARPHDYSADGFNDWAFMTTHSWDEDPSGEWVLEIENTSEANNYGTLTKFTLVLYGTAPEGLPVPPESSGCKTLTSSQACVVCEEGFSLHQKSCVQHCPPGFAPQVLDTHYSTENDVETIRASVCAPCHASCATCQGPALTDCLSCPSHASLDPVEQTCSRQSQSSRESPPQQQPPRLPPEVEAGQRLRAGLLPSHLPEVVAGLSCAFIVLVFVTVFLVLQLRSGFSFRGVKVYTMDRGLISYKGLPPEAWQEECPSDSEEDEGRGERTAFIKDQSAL

Row | Sequence | furin cleavage Z-score (7.5 min) | furin cleavage Z-score (15 min) | furin cleavage Z-score (30 min)
1 | CAARVAIKSLAGNASASA [HC1495] | -0.648 (inactive) | -1.12 (inactive) | -0.674 (inactive)
2 | CACTRGVAKAAGNASASA [HC753] | -1.87 (inactive) | -0.584 (inactive) | -0.853 (inactive)
3 | CATTPCVGSWAGNASASA [HC63] | 1.12 | 0.786 (inactive) | 1.12
4 | CALVALGINAAGNASASA [HC864] | 1.29 | -0.504 (inactive) | -2.31 (inactive)
5 | CAWVAAQLAAAGNASASA [HC1068] | 0.334 (inactive) | 0.0281 (inactive) | 0.213 (inactive)
6 | CAWGPISYANAGNASASA [HC395] | -0.888 (inactive) | 0.0541 (inactive) | -0.197 (inactive)
7 | CARIMRDSGLAGNASASA [FS-2150] | -1.41 (inactive) | 0.545 (inactive) | 0.804 (inactive)
8 | CARSRKRVSEAGNASASA [FS-2460] | 0.0687 (inactive) | 0.727 (inactive) | 0.464 (inactive)
9 | CARSRRNDEEAGNASASA [FS-2608] | 0.562 (inactive) | 2.36 | 0.814 (inactive)
10 | CARSRRGVSEAGNASASA [FS-2461] | 8.54 (active) | 8.94 (active) | 5.25 (active)
11 | CARSRRDFGLAGNASASA [FS-2310] | 2.52 | 5.69 (active) | 4.78 (active)
12 | CARSRRDREEAGNASASA [FS-3236] | 4.34 (active) | 4.09 (active) | 4.68 (active)
13 | CARWGRGFGLAGNASASA [FS-3129] | 1.38 | -3.28 (inactive) | 1.13
14 | CARSRKAKEEAGNASASA [FS-2186] | 0.169 (inactive) | -0.905 (inactive) | -0.373 (inactive)
15 | CARDGRDGRKAGNASASA [FS-1999] | 1.36 | -0.614 (inactive) | -0.387 (inactive)
16 | CARSRRDGRKAGNASASA [FS-3172] | 6.47 (active) | 7.48 (active) | 6.61 (active)
17 | CAMVPCHRPSAGNASASA [HC2306] | 1.55 | 0.971 (inactive) | 1.19
18 | CAVVCSSMSYAGNASASA [HC95] | -0.171 (inactive) | 0.902 (inactive) | 0.436 (inactive)
19 | CAPGDPDLSDAGNASASA [HC1358] | -0.316 (inactive) | -0.713 (inactive) | -1.52 (inactive)
20 | CARQKRQLWDAGNASASA [FS-2291] | 5.3 (active) | 8.17 (active) | 8.7 (active)
21 | CARQKRAVATAGNASASA [FS-2360] | 9.36 (active) | 11.9 (active) | 7.99 (active)
22 | CACGSGPWITAGNASASA [HC459] | -1.7 (inactive) | -2.37 (inactive) | -1.44 (inactive)
23 | CARQKRQNKEAGNASASA [FS-2756] | 1.89 | 0.961 (inactive) | 3.45
24 | CARQKRAWITAGNASASA [FS-3202] | 2.68 | 3.79 (active) | 6.77 (active)
25 | CALWMMLLISAGNASASA [HC528] | -0.863 (inactive) | -0.739 (inactive) | -0.913 (inactive)
26 | CASTLPGNPAAGNASASA [HC1050] | -1.13 (inactive) | 0.099 (inactive) | -1.54 (inactive)

Row | Sequence | furin cleavage Z-score (7.5 min) | furin cleavage Z-score (15 min) | furin cleavage Z-score (30 min)
27 | CARSRRCTCFAGNASASA [FS-2187] | -0.747 (inactive) | -0.988 (inactive) | -0.963 (inactive)
28 | CARSRRALPPAGNASASA [FS-2239] | 7.76 (active) | 7.46 (active) | 7.12 (active)
29 | CARSRRAQPPAGNASASA [FS-2814] | 3.03 | 4.42 (active) | 4.27 (active)
30 | CARSRRNVVMAGNASASA [FS-2382] | 5.51 (active) | 8.6 (active) | 7.9 (active)
31 | CARSRRKLMVAGNASASA [FS-2817] | -1.98 (inactive) | -0.17 (inactive) | -0.107 (inactive)
32 | CARSRRCLRDAGNASASA [FS-2607] | 4.81 (active) | 5.74 (active) | 5.33 (active)
33 | CARSRRWKVKAGNASASA [FS-3211] | 1.85 | -0.535 (inactive) | 0.212 (inactive)
34 | CASTPCSYHLAGNASASA [HC2529] | 0.0863 (inactive) | 1 | 1.34
35 | CAEVVTSFWVAGNASASA [HC2207] | -0.594 (inactive) | 1.74 | -0.243 (inactive)
36 | CASIPCSAHLAGNASASA [HC2484] | 0.328 (inactive) | 0.418 (inactive) | 0.274 (inactive)
37 | CAVVCCAMSYAGNASASA [HC101] | 1.72 | 0.536 (inactive) | 0.579 (inactive)
38 | CASVPAEILRAGNASASA [HC1295] | 0.956 (inactive) | 1.63 | 1.9
39 | CAYDAGCAWYAGNASASA [HC921] | 1.18 | 0.654 (inactive) | 0.883 (inactive)
40 | CALVSFLVFFAGNASASA [HC543] | -1.85 (inactive) | -1.89 (inactive) | -0.773 (inactive)
41 | CARSFRSVTSAGNASASA [FS-3234] | -0.371 (inactive) | 0.166 (inactive) | 0.853 (inactive)
42 | CARSRRTWELAGNASASA [FS-3265] | -1.05 (inactive) | 3.1 | 1.34
43 | CASQGRRRRPAGNASASA [FS-194] | -0.188 (inactive) | 0.828 (inactive) | 0.793 (inactive)
44 | CARSRRTICVAGNASASA [FS-3239] | 3.04 | 0.821 (inactive) | 3.9 (active)
45 | CARSRRAVSVAGNASASA [FS-2815] | 4.34 (active) | 4.32 (active) | 4.26 (active)
46 | CARSRNLGKVAGNASASA [HC218] | 1.83 | 3.1 | 0.167 (inactive)
47 | CARSNRDVFVAGNASASA [FS-1975] | 1.39 | 1.28 | 0.58 (inactive)
48 | CAPPSRRRRPAGNASASA [FS-1052] | 0.863 (inactive) | 0.662 (inactive) | 0.635 (inactive)
49 | CARSRRAATSAGNASASA [FS-3092] | 10.1 (active) | 11.9 (active) | 9.59 (active)
50 | CARSRKAVDWAGNASASA [FS-2238] | -0.617 (inactive) | 2.48 | 2.21
51 | CARSRKIAESAGNASASA [FS-2526] | -1.24 (inactive) | -0.08 (inactive) | -0.238 (inactive)
52 | CARSRRRRRPAGNASASA [FS-1407] | 4.05 (active) | 4.27 (active) | 4.75 (active)
